Compound activity as filed in PubChem BioAssay.
Shh pathway inh: Hedgehog pathway signaling inhibitors, primary screen, luminescence, Shh-LIGHT2 cells, Gli-luciferase | hit rate 2.1% among 22,000 | AID 2313, 2010 | Shh-LIGHT2 Gli-luciferase reporter, 30 h | inhibition, % (no concentration beside the values);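 active = mean inhibition across valid replicates above about 65%, limit read from the data; inconclusive = mean under the limit, yet half or more replicates past it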;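 note: pathway switched on by Shh-conditioned medium diluted 1 in 25 in low serum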
PD-1 reverse act: activators reversing PD-1 mediated T-cell inhibition, primary screen, luminescence, primary human CD4 T cells, PD-L1 beads; CellTiter-Glo 96 h; activation, % (no concentration beside the values); 29,000 tested, under 10 active; AID 2316, 2010; call rule not given here;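 note: 0% = median vehicle wells and 100% = positive control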
NOMO-1 viab: NOMO-1 AML cell viability reduction, primary screen, STK33 inhibitor project, CellTiter-Glo luminescence; hit rate 7.5% among 37,000; NOMO-1 AML viability, 72 h; inhibition, % (no concentration beside the values); in the data active = inhibition above about 80%; inconclusive = no clear call, values can overlap the other calls
MITF inhib: inhibitors of MITF, primary screen, MITF inhibitor project, cell-based, luminescence; TRPM1 promoter luciferase, 24 h; inhibition, % (test concentration not listed); hit rate 0.28% among 37,000; in the data active = inhibition above about 85%; inconclusive = no clear call, values can overlap the other calls; inactive = below about 68%;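 note: human melanocyte line stably carrying TRPM1 promoter luciferase reporter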
Starred values were filed as active, the others as inactive; ? = inconclusive; . = no result given. Most compounds without a hit are left out; they make up all but 7.8% or so of the library.

SMILES	Shh pathway inh	PD-1 reverse act	NOMO-1 viab	MITF inhib
Cc1cc(C)nc(Nc2ncc(O)n2-c2ccc(Cl)c(Cl)c2)n1	.	1	-1	11
CS(=O)(=O)N(CC(=O)Nc1cccc(C(F)(F)F)c1)Cc1ccccc1	.	-2	30	-24
CCN(CC)c1nc2ccccc2c(=O)s1	-4	0	30	-65
CC(Oc1ccc(F)cc1)C(=O)Nc1sc2c(c1C(N)=O)CCCC2 (configuration not stated)	.	-9	89*	-18
O=C(COc1ccc(Br)cc1)Nc1cccc(-c2nc3cc(Cl)ccc3o2)c1	.	-2	17	-25
Cc1oc2c(c1C(=O)NC1CCCC1)C(=O)c1ccccc1C2=O	59	-4	140*	70
COC(=O)c1cc(NC(=O)CN(c2ccc(F)c(Cl)c2)S(C)(=O)=O)ccc1Cl	.	.	96*	-3
C[C@@H]1CN([C@@H](C)CO)C(=O)c2cc(NS(=O)(=O)c3ccc(F)cc3)ccc2O[C@@H]1CN(C)Cc1ccc(C(=O)Nc2ccccc2N)cc1	.	-1	110*	29
C[C@H]1CN([C@@H](C)CO)C(=O)c2cccc(NC(=O)c3nc4ccccc4s3)c2O[C@H]1CN(C)Cc1ccc(C(F)(F)F)cc1	-4	-3	50	-8
C[C@@H]1CN([C@H](C)CO)C(=O)c2cccc(NC(=O)Nc3ccc(C(F)(F)F)cc3)c2O[C@@H]1CN(C)Cc1ccc(Oc2ccccc2)cc1	-3	.	107*	-4
COc1cc(-c2ccccn2)nc(/C=N/O)c1S(C)=O (configuration not stated)	83*	.	.	.
C[C@H]1CN([C@@H](C)CO)C(=O)Cc2cc(NC(=O)Nc3ccc4c(c3)OCO4)ccc2O[C@H]1CN(C)S(=O)(=O)c1ccccc1	-28	.	128*	29
Cc1ccc(C(=O)/C=C/Nc2ccc(C(F)(F)F)cc2)cc1	-78	1	7	-57
CCC(=O)Nc1ccc2c(c1)N(CC)C(C)(C)CC2C (configuration not stated)	29	1	99*	13
C[C@H]1CN([C@@H](C)CO)C(=O)c2cccc(NS(=O)(=O)c3ccc(F)cc3)c2O[C@@H]1CN(C)Cc1ccc(-c2ccccc2)cc1	16	0	20	19
COc1ccc(C)cc1NC(=O)CN(c1cc(Cl)c(Cl)cc1Cl)S(C)(=O)=O	.	.	9	14
N#CC(C(=O)c1ccccc1Cl)=C1SCCCS1	23	-1	114*	-1
CC(C)(CO)NC(=O)c1sc2ccccc2c1Cl	.	-1	25	-46
C[C@]12CC[C@@H]3c4ccc(O)cc4CC[C@H]3[C@@H]1CC[C@@H]2O	91*	.	87*	24
C[C@@H]1CN([C@H](C)CO)C(=O)Cc2cc(NC(=O)CCC(F)(F)F)ccc2O[C@H]1CN(C)Cc1ccc(Oc2ccccc2)cc1	-22	-4	94*	14
CCCn1c(-c2cccs2)n[nH]c1=O	-26	-2	-2	1
CCC(CO)NS(=O)(=O)c1ccc(OC)c(-c2nnc3c4ccccc4c(C)nn23)c1 (configuration not stated)	.	.	-8	-7
Cc1ccccc1OCC(=O)NCC(=O)O	.	2	18	-30
CCc1cccc(CC)c1NC(=O)COc1ccccc1C(=O)N1CCOCC1	-15	0	23	27
Cc1ccc(S(=O)(=O)/C=C/C#N)cc1	98*	-60	142*	89*
CCOc1cc([N+](=O)[O-])ccc1NC(=O)CC1Sc2ccccc2NC1=O (configuration not stated)	.	-4	110*	35
C[C@H](CO)N1C[C@H](C)[C@H](CN(C)Cc2ccc3c(c2)OCO3)Oc2c(NC(=O)Nc3ccc(C(F)(F)F)cc3)cccc2C1=O	-21	-5	104*	27
COc1ccc(S(=O)(=O)n2nc(OC(=O)C(C)(C)C)cc2N)cc1	5	-2	48	8
C[C@@H]1O[C@@H](O[C@@H]2[C@@H](O)[C@H](O[C@@H]3[C@@H](O)[C@H](C)O[C@@H](O[C@H]4[C@H](O[C@H]5CC[C@@]6(C)C(CC[C@]7(C)C6CC=C6[C@@H]8CC(C)(C)CC[C@]8(C(=O)O)CC[C@]67C)[C@]5(C)CO)OC[C@H](O)[C@@H]4O)[C@@H]3O)O[C@H](CO)[C@H]2O[C@@H]2O[C@H](CO)[C@@H](O[C@@H]3OC[C@@H](O)[C@H](O)[C@H]3O)[C@H](O)[C@H]2O)[C@H](O)[C@H](O)[C@H]1O (some centres not stated)	78*	-6	114*	-4
CCOC(=O)/C(=N/O)C1=NN=C(N)SC1	3	2	-3	-9
